Results: PubChem BioAssay AID1159580 (chemical genetic matrix, 2015)
The whole screen tested about 5,500 compounds, of which about 2,000 (36%) were called active. Another 18% or so got no clear call; they are omitted. Rule as the data show it: active = normalized growth mostly below about 0.91 (no sharp cut-off); inconclusive = no clear call, values can overlap the other calls; inactive = mostly above about 0.92. The list shows a part of the results.

Experiment: chemical genetic growth profiling, strain panel (AID 1159580);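 also: tested at 20 µM; growth read once vehicle control cultures reached saturation at 30 °C; 1 = growth at the plate median or of vehicle wells; lower values mean less growth of the strain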
Conditions: S. cerevisiae deletion strains, growth OD

Measured: normalized growth

CCC1(C2=NCCN2)Cc2ccccc2O1 (stereo not given)
inactive: locus YAL021C, strain ccr4, stronger effect = lower value 0.996 | locus YAL026C, strain drs2, stronger effect = lower value 1.01 | locus YAL030W, strain snc1, stronger effect = lower value 1.01 | locus YAL040C, strain CLN3, stronger effect = lower value 1.07 | locus YBL061C, strain skt5, stronger effect = lower value 1 | locus YBR009C, strain hhf1, stronger effect = lower value 1.01 | locus YBR023C, strain chs3, stronger effect = lower value 1.01 | locus YBR171W, strain sec66, stronger effect = lower value 1.02 | locus YBR231C, strain swc5, stronger effect = lower value 0.998 | locus YBR279W, strain paf1, stronger effect = lower value 1.01 | locus YCL011C, strain gbp2, stronger effect = lower value 1.02 | locus YCL016C, strain dcc1, stronger effect = lower value 1 | locus YCL061C, strain MRC1 (second series), stronger effect = lower value 1.01 | locus YCL061C, strain MRC1, stronger effect = lower value 1 | locus YCL069W, strain vba3, stronger effect = lower value 1.01 | locus YCR088W, strain abp1, stronger effect = lower value 1.02 | locus YDL005C, strain med2, stronger effect = lower value 1 | locus YDL040C, strain nat1, stronger effect = lower value 1.01 | locus YDR001C, strain nth1, stronger effect = lower value 1.01 | locus YDR069C, strain doa4, stronger effect = lower value 1 | locus YDR137W, strain rgp1, stronger effect = lower value 1.01 | locus YDR159W, strain sac3, stronger effect = lower value 0.991 | locus YDR195W, strain ref2 0.967 | locus YDR297W, strain sur2, stronger effect = lower value 1 | locus YDR334W, strain swr1, stronger effect = lower value 1.01 | locus YDR335W, strain msn5, stronger effect = lower value 1.01 | locus YDR363W, strain ESC2, stronger effect = lower value 1.03 | locus YDR392W, strain spt3, stronger effect = lower value 0.818 | locus YEL003W, strain gim4, stronger effect = lower value 1.01 | locus YEL037C, strain rad23, stronger effect = lower value 1.01 | locus YEL061C, strain CIN8 (second series), stronger effect = lower value 1.01 | locus YER002W, strain NOP16, stronger effect = lower value 1.01 | locus YER015W, strain faa2, stronger effect = lower value 1 | locus YER016W, strain bim1, stronger effect = lower value 1.01 | locus YER111C, strain swi4, stronger effect = lower value 1.01 | locus YER155C, strain BEM2 (second series), stronger effect = lower value 0.973 | locus YFR010W, strain ubp6, stronger effect = lower value 1.01 | locus YGL167C, strain pmr1, stronger effect = lower value 1 | locus YGL173C, strain kem1, stronger effect = lower value 1.01 | locus YGL227W, strain vid30, stronger effect = lower value 1.01 | locus YGL240W, strain doc1, stronger effect = lower value 0.989 | locus YGL253W, strain hxk2, stronger effect = lower value 1.02 | locus YHR013C, strain ard1, stronger effect = lower value 0.964 | locus YHR027C, strain rpn1, stronger effect = lower value 1.01 | locus YHR142W, strain chs7, stronger effect = lower value 1.02 | locus YJL092W, strain hpr5, stronger effect = lower value 1.01 | locus YJL095W, strain BCK1 (second series), stronger effect = lower value 1.01 | locus YJL115W, strain asf1, stronger effect = lower value 1 | locus YJL129C, strain trk1, stronger effect = lower value 0.996 | locus YJL154C, strain vps35, stronger effect = lower value 1.01 | locus YJL164C, strain tpk1, stronger effect = lower value 0.995 | locus YJL166W, strain qcr8, stronger effect = lower value 1 | locus YJL187C, strain SWE1, stronger effect = lower value 1.01 | locus YKL160W, strain elf1, stronger effect = lower value 0.99 | locus YKR026C, strain gcn3, stronger effect = lower value 1.02 | locus YKR091W, strain srl3, stronger effect = lower value 1 | locus YLL001W, strain dnm1, stronger effect = lower value 1.01 | locus YLL026W, stronger effect = lower value 1 | locus YLL041C, strain sdh2, stronger effect = lower value 1.01 | locus YLR027C, strain aat2, stronger effect = lower value 1.01 | locus YLR221C, strain rsa3, stronger effect = lower value 1.01 | locus YLR258W, strain gsy2, stronger effect = lower value 1 | locus YLR262C, strain YPT6 (second series), stronger effect = lower value 0.995 | locus YLR320W, strain mms22, stronger effect = lower value 1 | locus YLR342W, strain FKS1, stronger effect = lower value 1 | locus YLR357W, strain rsc2, stronger effect = lower value 1.01 | locus YLR370C, strain arc18, stronger effect = lower value 1.01 | locus YLR384C, strain iki3, stronger effect = lower value 1.01 | locus YML120C, strain ndi1, stronger effect = lower value 1.01 | locus YMR058W, strain fet3, stronger effect = lower value 1.01 | locus YMR125W, strain sto1, stronger effect = lower value 1.01 | locus YMR129W, stronger effect = lower value 1 | locus YMR205C, strain PFK2, stronger effect = lower value 1 | locus YMR231W, strain pep5, stronger effect = lower value 1 | locus YMR263W, strain SAP30, stronger effect = lower value 1.01 | locus YMR307W, strain GAS1, stronger effect = lower value 1.03 | locus YNL071W, strain lat1, stronger effect = lower value 1.01 | locus YNL153C, strain GIM3, stronger effect = lower value 0.99 | locus YNL175C, strain NOP13, stronger effect = lower value 1.01 | locus YNL197C, strain WHI3, stronger effect = lower value 1.01 | locus YNL209W, strain ssb2, stronger effect = lower value 1 | locus YNL224C, strain SQS1, stronger effect = lower value 1.01 | locus YNL248C, strain rpa49, stronger effect = lower value 1 | locus YNL322C, strain KRE1 (second series), stronger effect = lower value 1 | locus YNL322C, strain KRE1, stronger effect = lower value 1.01 | locus YNR049C, strain mso1, stronger effect = lower value 1.01 | locus YOR001W, strain rrp6, stronger effect = lower value 1 | locus YOR070C, strain gyp1, stronger effect = lower value 1.01 | locus YOR080W, strain dia2, stronger effect = lower value 0.994 | locus YOR083W, strain WHI5 (second series), stronger effect = lower value 1 | locus YOR083W, strain WHI5, stronger effect = lower value 0.994 | locus YOR106W, strain vam3, stronger effect = lower value 1.01 | locus YOR265W, strain rbl2, stronger effect = lower value 1.01 | locus YOR270C, strain vph1, stronger effect = lower value 1.03 | locus YOR290C, strain snf2, stronger effect = lower value 0.965 | locus YPL051W, strain arl3, stronger effect = lower value 1 | locus YPL078C, strain atp4, stronger effect = lower value 1 | locus YPL106C, strain sse1, stronger effect = lower value 0.984 | locus YPL240C, strain hsp82, stronger effect = lower value 0.991 | locus YPL241C, strain CIN2, stronger effect = lower value 1.01
